In the supplement of paper PMC10105736:
± gives the standard deviation of the averaged measurements.

Columns and labels:
Assay in all cases: MAPPIT interaction score (arbitrary units); higher = stronger binary interaction signal, active = hit call of the paper;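 active = MAPPIT score above the 99th percentile of random reference set scores in the same batch; inactive = at or below it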
GILT1 = details: MAPPIT configuration: N-N; pair source set: Curagen_low_conf
Mad1 = details: MAPPIT configuration: N-N; pair source set: screen_1
GILT3 = details: MAPPIT configuration: N-N; pair source set: Finley_Y2H
Fkbp39 = details: pair source set: Lit-BM-16
Gem2 = details: MAPPIT configuration: N-N; pair source set: Lit-BM-16
Smn = details: MAPPIT configuration: N-N; pair source set: screen_2
Fkbp12 = details: MAPPIT configuration: N-N; pair source set: DPIM
Fer1HCH = details: MAPPIT configuration: N-N; pair source set: Curagen_low_conf
mino = details: MAPPIT configuration: N-N; pair source set: Lit-BS-16
FoxP = details: MAPPIT configuration: N-N; pair source set: Curagen_high_conf
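Note: HEK293T cells with Epo stimulation, STAT-responsive firefly luciferase reporter, fold induction versus unstimulated cells divided by the larger fold induction of two negative controls lacking either bait or prey.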

B1: me31B (protein)
chain: MMTEKLNSGHTNLTSKGIINDLQIAGNTSDDMGWKSKLKLPPKDNRFKTTDVTDTRGNEFEEFCLKRELLMGIFEKGWERPSPIQEAAIPIALSGKDVLARAKNGTGKTGAYCIPVLEQIDPTKDYIQALVMVPTRELALQTSQICIELAKHLDIRVMVTTGGTILKDDILRIYQKVQLIIATPGRILDLMDKKVADMSHCRILVLDEADKLLSLDFQGMLDHVILKLPKDPQILLFSATFPLTVKNFMEKHLREPYEINLMEELTLKGVTQYYAFVQERQKVHCLNTLFSKLQINQSIIFCNSTQRVELLAKKITELGYCCYYIHAKMAQAHRNRVFHDFRQGLCRNLVCSDLFTRGIDVQAVNVVINFDFPRMAETYLHRIGRSGRFGHLGIAINLITYEDRFDLHRIEKELGTEIKPIPKVIDPALYVANVGASVGDTCNNSDLNNSANEEGNVSK
**Q.** For B1, which MAPPIT interaction score (GILT1) is on record?
**A.** 0.228 (inactive)

**Q.** And the MAPPIT interaction score (Mad1)?
**A.** 0.203 (inactive)

B2: fog (protein)
chain: MSPPNCLLAVLALTVFIGANNALPITSRPIEGNVQRMVWEDWVNLDPEQRNLTKEKKITAKSIFTLPFRHCPQGHTLFNQLCIPQSNIDPTDLVKQELILAGGSNGSPPPPPIGDYDYGDDEESEEIVYDLSVIPTAMQDGLPPSVGTGDQALPSEDAPLKFNIFEKKFPTGTGEHEEMPLPPDMAAATYAKNISTTPETSTSITPTSTTTFAVPSVPSGEASNRIPGGVDLLAAPSDAFSTSTTLSMPTSNTTTTSNKDIGQVESIVLPADQEHDGLVHLVTSSLSDNDSDDSSTTLNGFNAEADLAQLLKVDAFWPVYDGSIELLPPLFSHRKVAPPLSADQDVKTKHAVDAAEKVGAELEEEVGEEEVTATDILPSEEDEYTTETATTTGDTTVAEASMDTSTATSTSGQSSPHPPEEPEIDERENRLVLIKSKVQPVQLTTTTSATATTAADVANSSSSTDRFHYQHFVEDESSTTTATPEPSSSTPGDPIEQSDMPASDNDNLMTNTIGGRGDDDDDGGHKATSEIHVQQELRLINELVKGKQRQQHQPQKQQLEPTSTEITSALTSTSTEDATTTTTTTTAYTNWSKVMPQLGQSTSETAATTETVATSGQVNEISLTATSASTEVKHFSITNRSYRNSKIIREDRLTVEPEGIVESAASTESAGTAATTPNSSSNPDGYTPLWWLPSIGWRLDRHLDGNGEDQSLLLRFFSTFRGSNTAATTR
**Q.** For B2, which MAPPIT interaction score (GILT3) is on record?
**A.** -0.488 (inactive)

B3: Fkbp39 (protein)
chain: MSMFWGLNMKPERKYSQTIIKSFHISGVALDKGQEAKLYLAAEKQEYIVATVTKAIPQVALDLNFSKGDRIMFYTAGDASVSLLGYLHDIDSEDDEDDDQMTIENLLNSKAIKNSKKSEDDEDENESGEEDEEDTDDDSQIIEEYESFLENGEEEDDDDVDEDNEESGEEDEQDSDDSEAEEEQPKAKVAKLSPGASAKKSGKEQNGVAKKEEAKQQQKKKEKPEAKKEQPKAKEPAKQQPASKDPRTITGGVKIVDQVVGKGEEAKQGKRVSVYYIGRLQSNNKTFDSLLKGKPFKFALGGGEVIKGWDVGVAGMKVGGKRVITCPPHMAYGARGAPPKIGPNSTLVFEVELKAVH
**Q.** Which MAPPIT interaction score (Fkbp39; MAPPIT configuration: N-C) does the source give for B3 here?
**A.** 3.82 (active)

**Q.** What about the MAPPIT interaction score (Fkbp39; MAPPIT configuration: N-N) of the same binder?
**A.** 2.59 ± 0.55

B4: Smn (protein)
chain: MSDETNAAVWDDSLLVKTYDESVGLAREALARRLADSTNKREEENAAAAEEEAGEISATGGATSPEPVSFKVGDYARATYVDGVDYEGAVVSINEEKGTCVLRYLGYENEQEVLLVDLLPSWGKRVRREQFLIAKKDEDEQLSRPKASAGSHSKTPKSSRRSRISGGLVMPPMPPVPPMIVGQGDGAEQDFVAMLTAWYMSGYYTGLYQGKKEASTTSGKKKTPKK
**Q.** How did the MAPPIT interaction score (Gem2) turn out when B4 was run?
**A.** 6.28 (active)

**Q.** And the MAPPIT interaction score (Smn)?
**A.** 6.24 (active)

B5: sigmar (protein)
chain: MADNVFKSHDIGLRAQKKILSRMATKNIAKTFIDGTTASLLDNLYRLCKMHTGNKAKAEKLIKNIIKIVIKIGVLHRNNQFSDEELQKAELFKRKFQNTQLSIISFYEVDFTFDLPYLQKSIAESQVALKSIVQPHLTEKSLGRIDEVFDFFGEEALLETAFRPDSPYREVMGKIVADINAAMETGDI
**Q.** How did the MAPPIT interaction score (Fkbp12) turn out when B5 was run?
**A.** -0.294 (inactive)

B6: Hn (protein)
chain: MYQRQVSFDKPTRVEDSAYIVEGVDIKEARNTCLLFSPKDSSLSSGALANILAIFKKHDINLVHIESRSSLRVPGYEFFVEADGKSGALGKAIEDVKEQCSYFNIISRDYKDNATAVPWFPRRIRDLDRFANQILSYGSELDADHPGFTDPEYRKRRKYFADIAYNYKHGEPLPHVDYTKEEIETWGIIFRNLTKLYKTHACREYNHVFPLLVDNCGFREDNIPQLEDVSNFLRDCTGFTLRPVAGLLSSRDFLAGLAFRVFHSTQYIRHPSKPMYTPEPDVCHELMGHVPLFADPAFAQFSQEIGLASLGAPDDYIEKLSTIFWFTVEYGVCRQEGELKAYGAGLLSSYGELEYCLTDKPQLKDFEPEVTGVTKYPITQFQPLYYVADSFETAKEKTIKFANSIPRPFGVRYNAYTQSVEVLDSKPQISNLMDNINSEFQILQNAVAKLRV
**Q.** Which results are given for B6?
**A.** MAPPIT interaction score (Fer1HCH): 0.406 (inactive); MAPPIT interaction score (mino): 0.808 (inactive)

B7: mats (protein)
chain: MDFLFGSRSSKTFKPKKNIPEGTHQYDLMKHAAATLGSGNLRNAVALPDGEDLNEWVAVNTVDFFNQINMLYGTITEFCTEETCGIMSAGPKYEYHWADGLTVKKPIKCSAPKYIDYLMTWVQDQLDDETLFPSKIGVPFPKNFHSSAKTILKRLFRVYAHIYHQHFTEVVTLGEEAHLNTSFKHFIFFVQEFNLIERRELAPLQELIDKLTAKDERQI
**Q.** With B7 as the binder, how does the MAPPIT interaction score (FoxP) read?
**A.** 1.25 (inactive)
